Shiga inhibitor: blocks Shiga toxin action in Vero cells. Vero cells, Shiga toxin protein synthesis inhibition reporter. inhibition, % at 38.7 µM. 9.2% of 290,000 active; in the data active means inhibition mostly above about 28%, no sharp cut-off; inactive means mostly below about 43%; further: 0% is about no effect
Pf growth 96h: P. falciparum growth inhibition at 96 hour, primary screen for plastid delayed-death inhibitors; 6.9% of 320,000 active; AID 504834; Potency, µM (highest dose often 28.7 µM), inactives show at the highest dose activity change, negative = inhibition, usual class: inhibitors; P. falciparum luciferase reporter growth, 96 h; further: potency means the concentration at half of the fitted maximal effect; on the % scale 0 is the no-effect control and ±100 the full control effect
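Luminescence readout: decreased luciferase signal marks inhibited growth of reporter-expressing P. falciparum in infected red cells (2% hematocrit, 0.05% parasitemia final), exposed to compound two generations (96 h, 37 C, 5% CO2).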
Pf growth 48h: inhibits P. falciparum growth in the first generation, 48 h; P. falciparum luciferase growth in erythrocytes, 48 h; Potency, µM (highest dose often 28.7 µM), without a hit: at the highest dose activity change, negative = inhibition, most hits filed as inhibitors; 5.9% of 310,000 active; further: potency means the concentration at half of the fitted maximal effect; on the % scale 0 is the no-effect control and ±100 the full control effect
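Compounds are pin-transferred into medium, infected erythrocytes (2% hematocrit, 0.1% parasitemia final) are added, and plates sit one parasite generation at 37 C in 5% CO2. Detection reagent is then added and luminescence measured.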
NS1 inh: inhibitors of influenza NS1 protein function; Potency, µM (top dose mostly 46.1 µM), for the others: at the highest dose activity, positive = more growth; 0.4% of 270,000 active; AID 2326; calls by dose curve; further: potency means the concentration at half of the fitted maximal effect; actives are rising curves; nearly all actives have a fitted effect of over 50% in size
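Growth recovery, yeast-based: influenza A NS1 expressed in S. cerevisiae causes slow growth, and suppressors are detected by OD600. The parent strain without NS1 is used as positive control.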
Sm TGR inh: inhibitors of Schistosoma mansoni thioredoxin glutathione reductase; Potency, µM (titrated, usually from 114 µM), inactives show at the top dose activity change, negative = inhibition, usual class: inhibitors; 3% of 360,000 active; Q962Y6; purified TGR, DTNB reduction, TNB absorbance 405 nm; AID 485364; further: potency means the concentration at half of the fitted maximal effect; on the % scale 0 is the no-effect control and ±100 the full control effect; nearly all actives have a fitted effect of over 60% in size
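Kinetic colorimetric format: TGR-catalysed, NADPH-driven DTNB reduction monitored via TNB absorbance. Enzyme dispensed at 20 nM; compound exposure 15 min at room temperature before reaction start.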
Cycloheximide cs: counter-screen for Shiga toxin inhibitors: cycloheximide protein synthesis inhibition | AID 2314 | cell reporter, cycloheximide protein synthesis inhibition counterscreen | max response, % | 12% of 300,000 active; in the data active means max response mostly above about 13%, no sharp cut-off; inactive means mostly below about 14%; further: read at 38.3 µM for the half of the compounds with a filed dose; 0% is about no effect
Starred values were filed as active, the others as inactive; i = inactive; u = inconclusive; x = not tested or not shown. Hits are enriched below; roughly 21% of the tested compounds scored in any of these assays. Unless noted, the call rests on the fitted dose curve; in most records, active means well fitted curve in the direction sought with a large enough effect; inconclusive means small, poorly fitted or top-dose-only effect, or another doubt; inactive means no such curve, though single readings can be large; an effect the other way counts as inactive or inconclusive.

SMILES | Shiga inhibitor | Pf growth 96h | Pf growth 48h | NS1 inh | Sm TGR inh | Cycloheximide cs
Nn1c(SCc2ccccc2)nnc1-c1ccccn1 | 38.1* | 48.0% | 69.4% | -7.8% | -14.1% | 29.9*
COc1ccc2nc(C)cc(Nc3ccc(C)cc3)c2c1 | 10.7 | 9.1% | u | -11.9% | -1.2% | -2.3
CCOC(=O)C1CCN(C(=O)Cn2cnc3sc(C)c(S(=O)(=O)N4CCCCC4)c3c2=O)CC1 | -17.4 | -15.8% | u | -9.9% | 6.2% | -4.0
OC(CNCCc1ccc(Cl)cc1)COc1ccc2ccccc2c1 (stereo not drawn) | 20.7 | 19.5% | -2.8% | 2.8% | 6.1% | 4.2
O=C(N/N=C/C1CC=CCC1)c1cc2ccccc2cc1O (stereo not drawn) | 39.2 | u | -23.5% | u | 6.0% | 13.3*
Cc1cc(C(=O)N/N=C2/CC(C)CC(C)(C)C2)c(C)o1 (stereo not drawn) | 77.0* | 2.4% | -1.7% | -4.0% | -0.7% | 31.2*
COc1cc(C(=O)Oc2ccc(/C=N/NC(=O)c3ccncc3)cc2)cc(OC)c1OC | -4.7 | 28.2% | -6.5% | -5.1% | 2.9% | 1.3
COc1ccc(C(=O)NCC2(c3ccccc3)CCOCC2)cc1[N+](=O)[O-] | -8.1 | u | -24.2% | -4.6% | -4.7% | 0.8
CCOc1ccc(CCNC(=O)COC(=O)/C=C/c2ccc(C)o2)cc1OCC | -1.4 | 5.22µM* | 13.1µM* | -3.1% | 50.1µM* | 10.8
CCn1c2ccccc2c2cc(NC(=O)c3cccc(OC)c3)ccc21 | 95.3* | -34.7% | u | -13.8% | 6.8% | 19.6*
Cc1cc(C)cc(-n2ccn(CC(=O)NCCc3ccccc3)c(=O)c2=O)c1 | -6.4 | 0.5% | -0.8% | 1.2% | 2.2% | 11.4
O=[N+]([O-])c1ccc2nnn(O)c2c1 | -2.3 | u | -1.8% | 9.3% | -2.2% | -4.9
Cc1cc(OCc2cc(C(=O)NC(C)c3c(C)nn(C)c3C)no2)cc(C)c1Cl (stereo not drawn) | 111.3* | u | -21.5% | -14.6% | -11.8% | 41.0*
Cc1cccc(OCCNc2ccc(C(F)(F)F)cc2[N+](=O)[O-])c1 | -4.9 | 7.5% | 22.0% | 3.1% | -4.2% | 9.3*
Clc1cc2cccnc2c2ncccc12 | x | 11.7µM* | 11.7µM* | x | -25.9% | x
CCOC(=O)C(=CNc1ccccc1Cl)C(=O)OCC | 17.9 | u | 4.7% | -60.4% | -1.1% | 12.9
CCC(C(=O)c1ccc2ncccc2c1)c1ccccc1 (stereo not drawn) | -8.7 | -24.6% | u | -14.9% | -3.1% | -2.1
CN(C)c1c(F)cc(C(=O)NCc2ccccc2)cc1F | 5.1 | 42.1% | 91.9% | -4.3% | 4.6% | 20.0*
C/C(=N\NC(=O)c1nn(C)cc1Br)c1ccncc1 | 92.3* | 34.4% | 34.9% | -21.3% | -5.9% | 55.4*
CCOC(=O)c1[nH]c2c(c1-c1ccc(OC)cc1)C(=O)CC(c1ccc(OC)c(OC)c1)C2 (stereo not drawn) | 10.6 | 8.28µM* | u | -11.7% | -19.6% | -1.3
Cc1ccc(C(=O)NC(C(=O)Nc2ccccc2)c2ccccc2)cc1 (stereo not drawn) | -0.3 | -6.6% | 9.28µM* | u | 23.3% | 6.7
O=C(N/N=C/c1ccc(-c2ccc(Br)cc2)o1)c1ccc2c(c1)OCO2 | 26.8 | u | -21.4% | x | -0.8% | 14.2
CCOc1ccc(Nc2nc3ccccc3n3nnnc23)cc1 | 99.8* | u | x | -1.1% | -0.4% | 59.0*
c1ccc2sc(N3CCOCC3)nc2c1 | 53.2 | 318.1% | 89.0% | 0.2% | -2.0% | 44.2*
Fc1ccccc1-c1csc(-c2cccnc2)n1 | 37.8* | 77.9% | 115.7% | 0.9% | u | 47.8*
SMILES | Shiga inhibitor | Pf growth 96h | Pf growth 48h | NS1 inh | Sm TGR inh | Cycloheximide cs
CCCN(CC(=O)Nc1ccccc1OC)C(=O)c1ccc2[nH]c3c(c2c1)CC(C)CC3 (stereo not drawn) | x | u | u | x | -11.3% | x
COC(=O)c1ccc(COc2ccc(/C=N/Nc3nc(C)cc(=O)[nH]3)cc2)cc1 | 45.1* | -75.5% | u | 4.4% | -0.1% | 9.1
CCOc1ccc(C(=O)Nc2ccc3oc(-c4cccnc4)nc3c2)cc1 | x | x | x | x | -1.7% | x
CC(=O)Nc1ccc(NC(=O)Cn2cc3c(n2)CCCCC3)cc1 | x | x | x | x | 6.5% | x
COc1ccc(CNC(=O)COC(=O)/C=C/c2ccco2)cc1 | -1.9 | -10.5% | -9.7% | x | 35.5µM* | -3.3
COc1cc(OC)cc(C(=O)NCC(=O)OCc2nc3ccccc3s2)c1 | 113.0* | 290.4% | i | -6.1% | -1.9% | 36.4*
O=C(CCS(=O)(=O)c1cccc2nonc12)Nc1c(F)cccc1F | x | x | x | x | 11.2µM* | x
CCOC(=O)c1cccc(NC(=O)c2cccnc2)c1 | 15.5 | 105.9% | 12.6% | -61.9% | 0.2% | 11.1
O=C(c1ccco1)n1nc(-c2ccccc2)nc1NCc1ccc(F)cc1 | x | x | x | x | -4.0% | x
O=C(CCC1CCCCC1)NC1=NCCS1 | -1.4 | 10.4µM* | 71.2% | -16.3% | 6.9% | -3.5
COC(=O)NC(=S)Nc1ccc(Oc2ccc(Cl)cc2Cl)c(Cl)c1 | 9.6 | 13.1µM* | u | 11.3% | -0.7% | -1.4
COc1ccc(-n2nc(C(=O)NCCc3ccc(Cl)cc3)c3c4ccccc4n(C)c3c2=O)cc1 | x | x | x | x | 9.2% | x
CC1(C)CC(=O)C=C(NCCc2ccccc2)C1 | 19.2 | 11.8% | 0.0% | -10.3% | 5.0% | 5.6
COC(=O)c1cccc(C(=O)Nc2ccc(F)cc2)n1 | 5.8 | 40.9% | 39.5% | 1.5% | 1.1% | 6.1
O=C(Cc1ccccc1)NCC(=O)N/N=C/c1ccc(Cl)cc1 | 6.7 | -8.7% | -12.1% | 1.0% | -1.8% | -3.0
O=C(c1ccc(CS(=O)(=O)c2ccc(Br)cc2)o1)N1CCN(c2ccc(F)cc2)CC1 | -8.9 | u | u | -3.0% | 0.1% | 7.6
CC(C)CC(=O)NC(=S)Nc1nc(-c2cccc3ccccc23)cs1 | 8.6 | 13.1µM* | -5.7% | 12.5% | 49.1% | -1.6
COc1ccccc1/C=C/C=N/N1CCN(Cc2ccccc2)CC1 | -6.2 | 4.6% | 7.3% | -5.9% | u | 12.5*
COc1cc(C(C[N+](=O)[O-])c2c(C)cc3ccccn23)ccc1O (stereo not drawn) | -2.0 | u | u | -15.8% | 17.8µM* | -2.4
Cc1ccc(C(=O)Nc2ccc3oc(-c4ccccc4C)nc3c2)cc1 | x | x | x | x | 1.2% | x
O=[N+]([O-])c1cc(-c2cnc3ccccc3n2)ccc1Cl | 16.8 | 41.7% | 12.8% | -3.2% | 10.7% | 13.7
CC(=O)NNc1nc(-c2ccc(NC(C)=O)cc2)cs1 | 10.6 | -12.1% | 29.9% | u | 39.8µM* | 2.7
O=C(NCCN1CCOCC1)c1cc(-c2ccccc2)on1 | 74.3* | x | 58.6% | -10.1% | 4.4% | 22.0*
COC(=O)Cn1c(=N)n(CCN2CCCCC2)c2ccccc21 | -10.2 | 12.0% | 9.3% | -7.1% | 2.7% | -3.9
CN1CCN(c2ccc(S(=O)(=O)N3CCCCC3)cc2NC(=O)COc2ccc([N+](=O)[O-])cc2)CC1 | x | u | u | x | 0.3% | x
COc1cc(/C(C)=N/NC(=O)c2ccc(CSc3nncn3C)cc2)cc(OC)c1OC | -25.6 | 13.1µM* | -20.0% | x | -5.1% | -7.1

High-throughput results (PubChem)
